This is an account of results in PubChem BioAssay (NCATS).

Structures are written as SMILES. Activity calls are given as the source filed them. The call rests on the fitted dose curve; in most records, active means well fitted activation curve with a large enough effect; inconclusive means small, poorly fitted or top-dose-only effect; inactive means flat fitted curve, though single readings scatter.

A short description of the test: Confirmation and Secondary Assay for Modulators of Hemoglobin Beta Chain Splicing at IVS2 705 locus (AID 930).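 Further: HeLa cells stably expressing the EGFP-705 splicing reporter; GFP fluorescence per well restored by corrected splicing of the IVS2-705 intron in EGFP.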 Particulars: HeLa EGFP-705 splicing reporter, GFP fluorescence, 48 h; series mostly up to 46.1 µM. In outline: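 HeLa EGFP-705 reporter; 500 cells/well, o/n 37C 5% CO2; cpd 2 d; 488 ex/500-520 em laser scan; total peak GFP intensity/well. Ref: 500 nM […] antisense PNA.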
Take `CC(=O)NCCCCCC(=O)O`: the compound was classed as inactive.

For the compound `Cc1cc(C)cc(OCC2CNC(=O)O2)c1` (stereo unspecified), the outcome was inactive.

Consider `CCCCCN=C(N)N/N=C/c1c[nH]c2ccc(OC)cc12`, for which the outcome was inactive.

For `COc1cc(NS(=O)(=O)c2ccc(N)cc2)ncn1`, the compound was classed as inactive.

Turning to `CN1CCC(OC(c2ccccc2)c2ccccc2)CC1`, the result was inactive.

Take `C[N+]12CCC(CC1)C(OC(=O)C(O)(c1ccccc1)c1ccccc1)C2` (stereo unspecified): the compound was called inactive.

For `CCN1CCCC(OC(=O)C(c2ccccc2)c2ccccc2)C1` (stereo unspecified), the outcome was inactive.

For the compound `CCN(CC)CCOC(=O)C(Cc1cccc2ccccc12)CC1CCCO1` (stereo unspecified), the result was inactive.

Turning to `COc1ccc(-c2cc(C(F)F)nn2-c2ccc(S(N)(=O)=O)cc2)cc1F`, the compound was called inactive.

For `COC(=O)C(c1ccccc1Cl)N1CCc2sccc2C1` (stereo unspecified), the call was inactive.

With `CCN(CC)CCNc1ccc(CO)c2sc3ccccc3c(=O)c12`, the compound was called inactive.
